Assay [1] concerns the target Lysosomal acid glucosylceramidase (Homo sapiens) (UniProt P04062). Kind of assay: Glucocerebrosidase-p2 (AID 348; in the data active means potency below about 10 µM; further: potency means the concentration at half of the fitted maximal effect). The conditions noted are these: purified GBA, blue fluorogenic substrate, 40 min. In outline:
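Compounds titrated from 0.6 nM upwards against 0.2 nM enzyme in pH 5.9 citric acid/KH2PO4, taurocholate, tween-20; blue fluorogenic substrate 80 uM, 40 min room temperature, stopped and read Ex 365/Em 440 for AC50.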

Assay [2] can be described thus: AP1 Signaling Pathway (AID 357; active means well fitted curve in either direction with a large enough effect, not every such curve was filed as active;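 further: ME-180 reporter cells stimulated with EGF at its EC50 level; on the % scale 0 is the no-effect control and ±100 the full control effect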). The following applies: ME-180 AP-1-bla reporter, EGF-induced, beta-lactamase ratio, 5 h; at 7.69 µM (top of the series) unless noted. In outline:
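Cells are seeded overnight, exposed to compound titrations and an EC50 level of EGF for 5 hours at 37 °C, then loaded with CCF4 dye for 2.5 hours. Beta-lactamase activity under the AP-1 element is read as a blue/green ratio.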

In assay [3] the target is Cytochrome P450 1A2 (Homo sapiens) (UniProt P05177). In words: p450-cyp1a2 (AID 410; calls by dose curve; further: potency means the concentration at half of the fitted maximal effect;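 on activity change, negative = inhibition: -100% = full effect of reference inhibitor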). The following applies: recombinant CYP1A2, luciferin-ME demethylation, luminescence; series mostly up to 57 µM. In outline:
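20nM CYP1A2 with 100uM Luciferin-ME (at Km) in 100mM KPO4; compound preincubated 10 min, NADPH regeneration added, 60 min at room temperature. Luciferin quantified by luminescence after detection reagent; normalized to 57 uM furafylline.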

Assay [4] can be described thus: Stat Signaling Pathway (AID 446; active means well fitted curve in either direction with a large enough effect, not every such curve was filed as active;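 further: ME-180 cervical cancer cells given 40 pM IL-6 alongside compound; SIE-controlled beta-lactamase reporter measured as 460/530 nm FRET emission ratio; on the % scale 0 is the no-effect control and ±100 the full control effect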). The following applies: ME-180 (cervical carcinoma) SIE beta-lactamase reporter, IL-6 stimulated, 5 h; at 7.69 µM (top of the series) unless noted. In outline:
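ME-180 SIE-bla cells; overnight plating; cpd + IL-6 40 pM, 5 h, 37 C; LiveBLAzer 2.5 h RT; 460/530 nm emission ratio. Normalized to 300 pM IL-6 and 125 nM JAK inhibitor controls.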

The target in assay [5] is Glucocorticoid receptor (Homo sapiens) (UniProt P04150). In words: GR-GFP Redistribution (AID 450;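 active means compounds whose dose series gives a full or clear partial fitted curve of increased nuclear translocation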; further: potency means the concentration at half of the fitted maximal effect). The conditions noted are these: U2OS GR-GFP nuclear translocation, laser cytometry, 2 h.
Glucocorticoid receptor (Homo sapiens), sequence (P04150 whole entry, looked up): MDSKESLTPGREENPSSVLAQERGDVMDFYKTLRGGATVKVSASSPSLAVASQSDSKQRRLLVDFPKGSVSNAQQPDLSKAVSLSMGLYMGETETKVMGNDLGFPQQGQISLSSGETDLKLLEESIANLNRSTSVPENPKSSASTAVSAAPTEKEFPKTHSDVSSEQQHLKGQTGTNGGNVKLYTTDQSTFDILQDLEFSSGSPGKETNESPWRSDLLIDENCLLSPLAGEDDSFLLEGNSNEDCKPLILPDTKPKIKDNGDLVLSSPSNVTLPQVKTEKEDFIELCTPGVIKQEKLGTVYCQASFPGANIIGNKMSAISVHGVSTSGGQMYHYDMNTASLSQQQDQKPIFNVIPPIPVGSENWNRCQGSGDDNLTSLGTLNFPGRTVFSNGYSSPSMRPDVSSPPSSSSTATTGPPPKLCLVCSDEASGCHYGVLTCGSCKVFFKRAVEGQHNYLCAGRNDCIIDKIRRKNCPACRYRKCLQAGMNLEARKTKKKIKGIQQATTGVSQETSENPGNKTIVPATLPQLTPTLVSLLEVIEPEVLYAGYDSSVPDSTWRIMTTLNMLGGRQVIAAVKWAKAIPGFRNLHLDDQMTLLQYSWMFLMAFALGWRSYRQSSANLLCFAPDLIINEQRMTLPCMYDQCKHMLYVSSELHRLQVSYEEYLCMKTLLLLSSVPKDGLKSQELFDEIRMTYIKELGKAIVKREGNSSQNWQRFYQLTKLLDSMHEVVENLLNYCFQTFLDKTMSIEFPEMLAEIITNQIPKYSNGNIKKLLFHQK
For assay [6] the target is unchanged. Kind of assay: GR-EFC Redistribution (AID 451; calls by dose curve; further: potency means the concentration at half of the fitted maximal effect). The following applies: CHO-K1 GR-EFC translocation, beta-gal luminescence, 2 h. In outline:
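CHO-K1 cells stably expressing nuclear-localized β-gal enzyme acceptor and GR fused C-terminally to the enzyme donor fragment; ligand-driven nuclear translocation restores β-gal by complementation. Compounds titrated up to 46 uM final, 2 h at 37 °C; luminescence read.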

The target of assay [7] is Mitogen-activated protein kinase 10 (Mus musculus) (UniProt Q61831). In words: JNK3 AlphaScreen Assay (AID 530; active means well fitted curve in either direction with a large enough effect, not every such curve was filed as active;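 further: kinase came from lysate of stimulated human HepG2 cells; signal reports phosphorylation of biotinylated GST-cJun 1-79 at Ser73 with 10 µM ATP; on the % scale 0 is the no-effect control and ±100 the full control effect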). The conditions noted are these: JNK3 lysate, c-Jun phosphorylation; series mostly up to 57.1 µM. In short, it runs like this:
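Inhibitors reduce antibody binding to phosphorylated biotin-cJun, lowering AlphaScreen luminescence. Lysates from HepG2 cells pre-activated by IL-1beta plus TNF-alpha supplied JNK3; compounds were titrated.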
(In general: In Alpha technology, singlet oxygen from a donor bead excites a nearby acceptor bead.)

Assay [8] addresses Cytochrome P450 3A4 (Homo sapiens) (UniProt P08684). In words: qHTS Assay for Inhibitors and Substrates of Cytochrome P450 3A4 (AID 884). Further: nearly all actives have a fitted effect of over 50% in size. Further: potency means the concentration at half of the fitted maximal effect. The conditions noted are these: recombinant CYP3A4, Luciferin-PPXE luminescence; series mostly up to 57.1 µM. In short, it runs like this:
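20 nM human CYP3A4 with 25 uM Luciferin-PPXE (at KM) in 200 mM KPO4, preincubated 10 min with compound; NADPH regeneration started a 60 min RT reaction. Luciferin detected by luminescence, normalized to 57 uM ketoconazole as full inhibition.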
(In general: Quantitative high-throughput screening tests each substance at several concentrations.)

The target is the same in assay [9]. In words: qHTS Assay for Activators of Cytochrome P450 3A4 (AID 885). Further: nearly all actives have a fitted effect of over 65% in size. Further: potency means the concentration at half of the fitted maximal effect. The conditions noted are these: recombinant CYP3A4, Luciferin-PPXE luminescence, 60 min; series mostly up to 57.1 µM. In outline: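 20nM CYP3A4 + 25uM Luciferin-PPXE (=KM), 200mM KPO4; cpd 10 min RT; NADPH regen, 60 min RT; stop w/ detection buffer, 20 min; luminescence. Normalized to 57 uM ketoconazole.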

Assay [10] deals with Cytochrome P450 2D6 (Homo sapiens) (UniProt P10635). In words: qHTS Assay for Inhibitors and Substrates of Cytochrome P450 2D6 (AID 891). Further: nearly all actives have a fitted effect of over 60% in size. Further: potency means the concentration at half of the fitted maximal effect. The following applies: recombinant CYP2D6, luciferin-ME EGE luminescence; series mostly up to 57.1 µM. In outline: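 Human CYP2D6 (5 nM) with 30 uM Luciferin-ME EGE (at Km) in 100 mM KPO4, compound preincubated 10 min, then NADPH regeneration system for 60 min at room temperature. Luciferin read by luminescence; normalized to 1.43 uM quinidine.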
Cytochrome P450 2D6 (Homo sapiens), sequence (P10635 whole entry, looked up): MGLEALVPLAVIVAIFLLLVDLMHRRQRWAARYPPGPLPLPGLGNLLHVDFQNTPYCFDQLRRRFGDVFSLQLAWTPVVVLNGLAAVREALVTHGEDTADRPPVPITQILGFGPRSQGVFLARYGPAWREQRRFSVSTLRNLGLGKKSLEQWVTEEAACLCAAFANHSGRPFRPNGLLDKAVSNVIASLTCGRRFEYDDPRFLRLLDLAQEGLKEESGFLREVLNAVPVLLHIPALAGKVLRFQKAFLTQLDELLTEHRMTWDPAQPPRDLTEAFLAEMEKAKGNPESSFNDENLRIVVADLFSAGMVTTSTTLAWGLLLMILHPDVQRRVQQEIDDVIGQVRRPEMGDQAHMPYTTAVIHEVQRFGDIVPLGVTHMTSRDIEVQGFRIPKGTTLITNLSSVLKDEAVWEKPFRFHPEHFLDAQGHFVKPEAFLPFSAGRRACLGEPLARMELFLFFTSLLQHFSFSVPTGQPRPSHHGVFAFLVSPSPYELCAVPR

Assay [11] in a line: Confirmation and Secondary Assay for Modulators of Hemoglobin Beta Chain Splicing at IVS2 654 locus (AID 910). Further: % of control where 0% means no effect. The conditions noted are these: HeLa EGFP-654 splicing reporter, GFP fluorescence, 48 h; series mostly up to 38.3 µM. In outline: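 HeLa cells stably carrying EGFP interrupted by mutant beta-globin IVS2-654 intron (CMV-driven) were treated with compound for 2 days at 37C; corrected splicing was scored as total peak GFP intensity per well (488 nm excitation, 500-520 nm emission).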

Assay [12] can be described thus: Confirmation and Secondary Assay for Modulators of Hemoglobin Beta Chain Splicing at IVS2 705 locus (AID 930).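 Further: HeLa cells stably expressing the EGFP-705 splicing reporter; GFP fluorescence per well restored by corrected splicing of the IVS2-705 intron in EGFP; % of control where 0% means no effect.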 The following applies: HeLa EGFP-705 splicing reporter, GFP fluorescence, 48 h; series mostly up to 38.3 µM. In outline:
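HeLa cells stably carrying EGFP interrupted by mutant beta-globin intron 2 (IVS2-705) treated 2 days at 37C with compound; 500 nM antisense PNA as control. Correct splicing read as total peak GFP intensity per well by laser-scanning cytometry.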

For assay [13], the target named is Ubiquitin carboxyl-terminal hydrolase 1 (Homo sapiens) (UniProt O94782). Kind of assay: Inhibitors of USP1/UAF1: Pilot qHTS (AID 504865).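 Further: rhodamine fluorescence freed from ubiquitin-rhodamine substrate followed over time; top concentration of the series differs between compounds; on the % scale 0 is the no-effect control and ±100 the full control effect; nearly all actives have a fitted effect of over 35% in size.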 The following applies: purified USP1/UAF1, Ub-rhodamine cleavage fluorescence; series mostly up to 54.9 µM. In short, it runs like this: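 USP1/UAF1 complex (1nM) preincubated with compound 15 min at room temperature, then Ub-Rho substrate (150nM final) added. Fluorescence read kinetically at 480/540 nm, 6 reads every 60 seconds. Buffer: 50mM HEPES pH 7.8, 0.5mM EDTA, 0.1 mg/ml BSA, 1mM TCEP, 0.01% Tween-20.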
Ubiquitin carboxyl-terminal hydrolase 1 (Homo sapiens), sequence (O94782 whole entry, looked up): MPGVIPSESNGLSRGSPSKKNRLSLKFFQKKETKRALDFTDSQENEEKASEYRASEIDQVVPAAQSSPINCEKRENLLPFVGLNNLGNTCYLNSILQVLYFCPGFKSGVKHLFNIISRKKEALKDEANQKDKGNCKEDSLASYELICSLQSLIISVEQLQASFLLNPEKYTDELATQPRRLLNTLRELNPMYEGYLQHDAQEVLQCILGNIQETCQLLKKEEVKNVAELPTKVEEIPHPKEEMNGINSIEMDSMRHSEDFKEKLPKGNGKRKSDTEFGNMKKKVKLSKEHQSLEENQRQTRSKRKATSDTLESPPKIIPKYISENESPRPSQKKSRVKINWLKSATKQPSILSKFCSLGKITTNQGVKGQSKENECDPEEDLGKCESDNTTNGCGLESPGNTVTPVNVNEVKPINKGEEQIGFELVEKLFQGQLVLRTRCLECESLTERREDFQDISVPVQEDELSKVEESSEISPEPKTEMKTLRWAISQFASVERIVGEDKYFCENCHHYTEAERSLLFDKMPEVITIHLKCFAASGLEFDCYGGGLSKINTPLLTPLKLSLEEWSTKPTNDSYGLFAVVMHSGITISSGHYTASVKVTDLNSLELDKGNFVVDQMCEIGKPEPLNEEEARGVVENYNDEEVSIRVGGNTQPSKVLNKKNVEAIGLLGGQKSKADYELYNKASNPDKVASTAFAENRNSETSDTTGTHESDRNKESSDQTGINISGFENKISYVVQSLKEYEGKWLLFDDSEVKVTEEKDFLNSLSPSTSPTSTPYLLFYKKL

A short description of assay [14]: Primary qHTS for small molecule stabilizers of the endoplasmic reticulum resident proteome: Secreted ER Calcium Modulated Protein (SERCaMP) assay (AID 1508630). Further: on the % scale 0 is the no-effect control and ±100 the full control effect. The following applies: SH-SY5Y GLuc-SERCaMP (Gaussia luciferase released on ER calcium loss) secretion, thapsigargin, luminescence; series mostly up to 38.4 µM. In short, it runs like this: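 GLuc-SERCaMP-expressing SH-SY5Y cells, pretreated 16 h with compound, are challenged with thapsigargin to empty ER calcium stores; after 4 h, coelenterazine is added directly to the medium and luminescence is imaged.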

Assay [15] concerns the target 3',5'-cyclic-AMP phosphodiesterase 4B (Homo sapiens) (UniProt Q07343). In words: qHTS Assay for Inhibitors of PDE-IV (AID 607; active means well fitted activation curve with a large enough effect in the main read-out, with a control signal flat, not every such curve was filed as active; further: % of control where 0% means no effect). The following applies: HEK293 ACTOne CNG channel cells, membrane potential fluorescence; series mostly up to 22.9 µM. In outline:
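ACTOne HEK293 cells carry a modified cAMP-gated CNG channel and express endogenous PDE4; plated 1000 cells/well, compounds up to 22.9 uM final. Membrane-potential dye fluorescence (ex 535/em 590) was read; parental cells received 10 uM forskolin + 100 uM RO 20-1724.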

The target of assay [16] is Cytochrome P450 2C9 (Homo sapiens) (UniProt P11712). In words: qHTS Assay for Inhibitors and Substrates of Cytochrome P450 2C9 (AID 883). Further: on the % scale 0 is the no-effect control and ±100 the full control effect; nearly all actives have a fitted effect of over 60% in size. The conditions noted are these: recombinant CYP2C9, luciferin-H luminescence, 60 min; series mostly up to 57.1 µM. In outline:
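CYP2C9 deoxyluciferin hydroxylation, 37C, 60 min with NADPH regeneration; 10nM enzyme, 100uM Luciferin-H (KM). Glo detection reagent stopped reaction; luminescence normalized to sulphaphenazole (57uM) full inhibition.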

The target of assay [17] is Cytochrome P450 2C19 (Homo sapiens) (UniProt P33261). In words: qHTS Assay for Inhibitors and Substrates of Cytochrome P450 2C19 (AID 899). Further: nearly all actives have a fitted effect of over 60% in size. Further: potency means the concentration at half of the fitted maximal effect. The following applies: recombinant CYP2C19, luciferin-H EGE luminescence; series mostly up to 57.1 µM. In outline:
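In 50mM KPO4, the reaction held 5nM enzyme and KM-level (10uM) Luciferin-H EGE; it ran 60 min at 37C after NADPH regeneration and a 10 min compound preincubation. Luminescence values were scaled to 57uM ketoconazole as complete inhibition.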

The nature of assay [18]: NFAT Signaling Pathway (AID 444; active means well fitted curve in either direction with a large enough effect, not every such curve was filed as active). The conditions noted are these: Jurkat NFAT-bla M1, carbachol, beta-lactamase ratio, 5 h; at 7.69 µM (top of the series) unless noted. In outline:
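Jurkat cells carrying an NFAT-driven β-lactamase reporter and co-transfected muscarinic M1 receptor were treated with compound plus carbachol (1 uM final, an EC50 level) for 5 h at 37 °C. CCF4 loading followed for 1 h at RT; 460/530 nm ratio gave %activity.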

A number with no mark means an inactive call. Results filed as inconclusive are left out. Active and inactive are the calls of the source. Unless noted, the call rests on the fitted dose curve; in most records, active means well fitted curve in the direction sought with a large enough effect; inconclusive means small, poorly fitted or top-dose-only effect, or another doubt; inactive means no such curve, though single readings can be large; an effect the other way counts as inactive or inconclusive.

3',5'-cyclic-AMP phosphodiesterase 4B (Homo sapiens), sequence (Q07343 whole entry, looked up): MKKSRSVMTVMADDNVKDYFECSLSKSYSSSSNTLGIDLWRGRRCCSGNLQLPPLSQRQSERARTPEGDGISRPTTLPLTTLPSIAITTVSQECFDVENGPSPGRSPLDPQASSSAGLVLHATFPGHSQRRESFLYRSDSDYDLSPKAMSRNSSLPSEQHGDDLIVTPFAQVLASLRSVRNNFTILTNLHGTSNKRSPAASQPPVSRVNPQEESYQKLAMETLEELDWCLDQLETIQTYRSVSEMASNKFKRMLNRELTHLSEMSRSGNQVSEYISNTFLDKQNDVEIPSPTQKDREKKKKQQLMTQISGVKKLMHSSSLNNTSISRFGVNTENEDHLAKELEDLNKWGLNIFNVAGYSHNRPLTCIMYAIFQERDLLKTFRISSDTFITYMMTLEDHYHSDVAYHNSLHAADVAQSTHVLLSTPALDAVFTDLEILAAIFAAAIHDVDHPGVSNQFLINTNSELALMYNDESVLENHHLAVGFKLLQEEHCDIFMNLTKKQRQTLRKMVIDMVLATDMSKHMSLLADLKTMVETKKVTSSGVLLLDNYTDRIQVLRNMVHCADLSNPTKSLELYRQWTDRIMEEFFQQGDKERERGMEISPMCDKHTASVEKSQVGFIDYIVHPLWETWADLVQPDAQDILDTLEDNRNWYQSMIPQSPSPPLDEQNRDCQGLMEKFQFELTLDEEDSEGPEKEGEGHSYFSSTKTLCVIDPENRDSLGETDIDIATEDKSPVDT
Cytochrome P450 1A2 (Homo sapiens), sequence (P05177 whole entry, looked up): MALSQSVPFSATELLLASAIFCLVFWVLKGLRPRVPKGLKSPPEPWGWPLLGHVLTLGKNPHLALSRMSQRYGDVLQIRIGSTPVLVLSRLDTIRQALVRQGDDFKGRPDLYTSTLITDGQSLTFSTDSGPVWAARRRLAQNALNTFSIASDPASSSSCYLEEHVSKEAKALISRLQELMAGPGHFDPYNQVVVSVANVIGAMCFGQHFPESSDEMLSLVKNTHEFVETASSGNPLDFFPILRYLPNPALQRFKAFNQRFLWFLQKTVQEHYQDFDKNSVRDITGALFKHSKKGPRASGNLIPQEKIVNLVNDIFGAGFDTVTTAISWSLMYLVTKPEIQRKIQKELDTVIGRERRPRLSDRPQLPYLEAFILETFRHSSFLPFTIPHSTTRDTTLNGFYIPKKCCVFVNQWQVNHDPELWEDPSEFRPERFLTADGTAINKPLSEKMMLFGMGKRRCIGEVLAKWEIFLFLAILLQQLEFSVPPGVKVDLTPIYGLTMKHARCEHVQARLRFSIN
Lysosomal acid glucosylceramidase (Homo sapiens), sequence (P04062 whole entry, looked up): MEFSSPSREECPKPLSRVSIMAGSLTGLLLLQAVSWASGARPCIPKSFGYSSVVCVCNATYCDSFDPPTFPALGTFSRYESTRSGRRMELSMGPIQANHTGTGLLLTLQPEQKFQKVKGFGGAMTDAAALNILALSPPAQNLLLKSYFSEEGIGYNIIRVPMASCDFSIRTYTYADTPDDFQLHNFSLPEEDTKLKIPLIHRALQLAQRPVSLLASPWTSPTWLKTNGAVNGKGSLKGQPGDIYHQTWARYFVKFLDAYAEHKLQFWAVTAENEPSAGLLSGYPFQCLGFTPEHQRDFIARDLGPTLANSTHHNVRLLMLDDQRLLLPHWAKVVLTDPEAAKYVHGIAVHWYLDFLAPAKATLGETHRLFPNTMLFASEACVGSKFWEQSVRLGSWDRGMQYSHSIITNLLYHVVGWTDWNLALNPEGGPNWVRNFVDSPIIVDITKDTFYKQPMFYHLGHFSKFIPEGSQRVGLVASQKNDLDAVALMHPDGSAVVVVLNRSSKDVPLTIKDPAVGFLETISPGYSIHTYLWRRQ
Cytochrome P450 3A4 (Homo sapiens), sequence (P08684 whole entry, looked up): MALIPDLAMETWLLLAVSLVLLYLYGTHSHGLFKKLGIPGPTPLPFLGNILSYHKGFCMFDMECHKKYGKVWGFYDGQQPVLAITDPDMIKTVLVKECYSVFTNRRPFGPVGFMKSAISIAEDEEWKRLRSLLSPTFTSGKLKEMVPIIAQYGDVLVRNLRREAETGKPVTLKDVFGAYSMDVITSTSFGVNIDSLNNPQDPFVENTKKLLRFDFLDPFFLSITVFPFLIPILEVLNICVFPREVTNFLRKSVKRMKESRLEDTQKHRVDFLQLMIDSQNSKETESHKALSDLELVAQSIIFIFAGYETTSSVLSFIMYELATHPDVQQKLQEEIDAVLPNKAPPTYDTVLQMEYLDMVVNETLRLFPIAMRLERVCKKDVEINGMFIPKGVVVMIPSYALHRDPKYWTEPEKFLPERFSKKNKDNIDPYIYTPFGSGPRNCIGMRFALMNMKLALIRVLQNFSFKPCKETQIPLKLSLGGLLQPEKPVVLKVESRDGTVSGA
Cytochrome P450 2C19 (Homo sapiens), sequence (P33261 whole entry, looked up): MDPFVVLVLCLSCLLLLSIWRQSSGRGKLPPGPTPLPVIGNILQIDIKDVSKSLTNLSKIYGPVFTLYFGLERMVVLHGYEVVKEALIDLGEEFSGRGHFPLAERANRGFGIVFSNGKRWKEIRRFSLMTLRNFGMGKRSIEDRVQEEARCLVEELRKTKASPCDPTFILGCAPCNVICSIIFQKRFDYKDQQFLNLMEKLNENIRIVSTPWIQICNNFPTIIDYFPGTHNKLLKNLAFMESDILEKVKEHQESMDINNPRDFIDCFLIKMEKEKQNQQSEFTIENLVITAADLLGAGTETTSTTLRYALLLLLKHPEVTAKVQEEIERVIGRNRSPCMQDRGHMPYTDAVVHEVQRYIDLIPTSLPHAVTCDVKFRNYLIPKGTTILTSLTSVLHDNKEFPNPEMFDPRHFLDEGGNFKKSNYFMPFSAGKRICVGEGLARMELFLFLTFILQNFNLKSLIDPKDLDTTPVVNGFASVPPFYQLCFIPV

Consider `COc1ccc(CNc2ncncc2-c2ccc3c(c2)OCO3)c(OC)c1`, for which the Potency in [1] was over 11.4 µM; in assay [3], 0.501 µM (active); in assay [5], over 46 µM; in assay [6], over 46 µM; in assay [8], 0.126 µM (active); in [10], 0.794 µM (active). The activity change, negative = inhibition in assay [2] is 11.1%. The activity, negative = inhibition in [4] was -6.57%. Besides, the Potency entry in [7], in assay [9], in assay [11] and in assay [13] was “inactive” each time. Besides, the call in [12] and in assay [14] was inactive.
With `O=C(c1ccco1)N1CCC2(CCCN(c3ccncc3)C2)CC1`, the Potency was over 11.4 µM in [1] and over 46 µM in assay [6]. Also, the activity change, negative = inhibition in [2] was -2.46%. The Potency entry in assay [3], in assay [7], in assay [15], in assay [16], in [10] and in assay [17] was “inactive” in each case. Besides, the activity, negative = inhibition in [4] is 3.15%. In addition, the result in [14] was inactive.
Regarding `COc1ccc(C(=O)N2CCC[C@@]3(CCN(c4cccc(-c5ccccc5)c4)C3)C2)cc1`, the Potency was over 11.4 µM in [1]; 12.6 µM (active) in [3]; over 46 µM in [6]; 3.16 µM (active) in assay [8]; 7.94 µM (active) in assay [17]. The activity change, negative = inhibition in assay [2] was 8.11%; in assay [18] it was -15.1%. The activity, negative = inhibition in [4] was -9.84%. Also, the Potency entry in [9] was “inactive”. Moreover, the outcome in assay [14] was inactive.
In the case of `COc1ccc(CNc2ncncc2-c2cccc(NS(C)(=O)=O)c2)c(OC)c1`, the Potency in assay [1] was over 2.29 µM; in [3], 15.8 µM (active); in assay [5] it was over 46 µM; in [6] it was over 46 µM; in [8], 0.251 µM (active). In addition, the activity change, negative = inhibition in assay [2] was -14.5%. In addition, the activity, negative = inhibition in assay [4] was 17.9%. Besides, the Potency entry in assay [7], in assay [15], in assay [9] and in assay [13] was “inactive” each time. The outcome in assay [14] was inactive.
For the compound `CC(=O)N1CCC2(CC1)CCN(C(c1ccccc1)c1ccccc1)CC2`, the Potency in assay [1] is over 11.4 µM; in assay [6], over 46 µM; in assay [9], 25.1 µM (active); in [10] it was 7.94 µM (active). Also, in assay [2], the activity change, negative = inhibition is -6.19%. Moreover, the Potency entry in assay [3], in assay [7], in assay [15] and in [8] was “inactive” in each case. In addition, the activity, negative = inhibition in [4] is -5.71%. For the same compound, the outcome in assay [14] was inactive.
In the case of `Clc1ccccc1-c1cc(NCc2cccnc2)ncn1`, the Potency is over 11.4 µM in assay [1], 3.16 µM (active) in assay [3], over 46 µM in assay [5] and over 46 µM in assay [6]. For the same compound, the activity change, negative = inhibition in [2] was -5.3%. In addition, in assay [4], the activity, negative = inhibition is 6.36%. Also, the Potency result in assay [7], in assay [15], in [9] and in assay [13] was “inactive” throughout. Moreover, the result in [12] and in [14] was inactive.

The values are drawn from PubChem BioAssay (NCATS).
